Laboratory results taken from PubChem BioAssay (NCI).
Compounds without any hit were thinned out: in the full panel of roughly 79,000, 15% have a hit. Activity calls are given as the source filed them. No stated cut-off is given here; in the data, active means growth inhibition above about 70%; inactive means the rest.

Assay: NCI Yeast Anticancer Drug Screen. Data for the mec2-1 strain (AID 157)
Details: S. cerevisiae mec2-1 strain, active compounds read high
Experimental: Growth inhibition of yeast strains with defined genetic alterations is measured as a screen for potential anti-cancer activity. Selected strains with alterations in DNA damage repair or cell cycle control were exposed to compounds and growth inhibition was measured relative to vehicle treated controls. The strain used in this assay is mec2-1

[1] = at 5.0 µM (retest, dose inferred, filed as 0.5)
[2] = at 50.0 µM (retest, dose inferred, filed as 5.0)

Measured: growth inhibition

COC(=O)C1=C(C)NC(C)=C(C(=O)OC)C1c1cccc(/[N+]([O-])=C/c2ccccc2)c1
inactive: at 1.2 µM 3% | at 3.7 µM 5% | [1] 11% | at 11.0 µM 13% | at 33.0 µM 34% | [2] 25% | at 50.0 µM 40.5%
active: at 100.0 µM 83%

C[C@H](CCC(=O)NN)[C@H]1CC[C@H]2[C@@H]3CC[C@@H]4C[C@H](O)CC[C@]4(C)[C@H]3CC[C@]12C
inactive: at 1.2 µM 3% | at 3.7 µM 3% | [1] 0% | at 11.0 µM 3% | at 33.0 µM 5% | [2] 7% | at 50.0 µM 40.2% | at 100.0 µM 17%

O=C(COC(=O)c1cc(O)c(O)c(O)c1)c1ccc(-c2ccccc2)cc1
active: [2] 95% | at 100.0 µM 97%
inactive: at 1.2 µM -3% | at 3.7 µM -3% | [1] 6% | at 11.0 µM 3% | at 33.0 µM 34% | at 50.0 µM 30.4%

Oc1cccc2c(Cl)ccnc12
inactive: at 1.2 µM 39% | at 3.7 µM 63%
active: [1] 99% | at 11.0 µM 99% | at 33.0 µM 97% | [2] 99% | at 50.0 µM 93.2% | at 100.0 µM 99%

Cc1c(Cl)ccc2c1S(=O)(=O)c1cccc(Cl)c1-2
inactive: at 1.2 µM -24% | at 3.7 µM -31% | at 11.0 µM -32% | at 33.0 µM -28% | at 50.0 µM 29.5% | at 100.0 µM -32%
active: [1] 100% | [2] 100%
